This is an account of results in PubChem BioAssay (Tox21).

The structures appear in SMILES notation. Records with an inconclusive call do not appear. A call without a number means that no potency is given here. The source made the active and inactive calls. Calls follow the shape of the dose curve; as a rule, active = well fitted curve in the direction sought with a large enough effect in the repeat runs; inconclusive = weak or mixed curves; inactive = no such curve, though single readings can be large; an effect the other way counts as inactive or inconclusive.

System in one assay: not listed separately
The assay is described as follows: qHTS assay to identify aromatase inhibitors - cell viability counter screen (AID 743084).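 Also: cells stimulated with testosterone during compound exposure; nearly all actives have a fitted effect of over 55% in size.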 The note with it: MCF-7 aro ERE viability, CellTiter-Fluor, 24 h; series mostly up to 70.3 µM. (In general: Quantitative high-throughput screening tests each substance at several concentrations.)
For `CCC(=O)c1ccc2c(c1)N(CCCN1CCN(CCO)CC1)c1ccccc1S2`, the Potency entry is “inactive”. Turning to `CN(C)CCC=C1c2ccccc2C(C)(C)c2ccccc21`, the Potency result is “inactive”. Still for that read-out and setting: in the case of `C=C1/C(=C\C=C2/CCC[C@]3(C)[C@@H]([C@H](C)OCCC(C)(C)O)CC[C@@H]23)C[C@@H](O)C[C@@H]1O` it was “inactive”; in that of `CC[C@H]1OC(=O)[C@H](C)[C@@H](O[C@H]2C[C@@](C)(OC)[C@@H](O)[C@H](C)O2)[C@H](C)[C@@H](O[C@@H]2O[C@H](C)C[C@H](N(C)C)[C@H]2O)[C@](C)(O)C[C@@H](C)[C@@H]2N[C@@H](COCCOC)O[C@@H]([C@H]2C)[C@]1(C)O`, “inactive”.

Take `CNC(C)CCC=C(C)C` (configuration not stated): the Potency entry is “inactive”. Still for that read-out and setting: as for `Cn1nnnc1SCC1=C(C(=O)O)N2C(=O)[C@@H](NC(=O)[C@H](O)c3ccccc3)[C@H]2SC1`, the entry is “inactive”.

`C[C@]12C=CC(=O)N[C@@H]1CC[C@@H]1[C@@H]2CC[C@]2(C)[C@@H](C(=O)Nc3cc(C(F)(F)F)ccc3C(F)(F)F)CC[C@@H]12`: the Potency result is “inactive”.

For the molecule `O=C(NOC[C@H](O)CO)c1ccc(F)c(F)c1Nc1ccc(I)cc1F`, the Potency result was “inactive”.

The target of the next assay is Aryl hydrocarbon receptor (Homo sapiens) (UniProt P35869). The assay can be described thus: qHTS assay to identify small molecule that activate the aryl hydrocarbon receptor (AhR) signaling pathway (AID 743085). Also: nearly all actives have a fitted effect of over 15% in size. Also: potency is read from the fitted curve at half-maximal effect. The note with it: HepG2 AhR-luc (HG2L7.5c1), luciferase, 24 h; series mostly up to 70.3 µM. A digest of the protocol: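 HepG2 cells stably carrying a 20-DRE firefly luciferase reporter (HG2L7.5c1) treated with compound for 24 hr at 37C. Luciferase read by ONE-Glo luminescence, with CellTiter-Fluor viability read first.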
Chain of Aryl hydrocarbon receptor (Homo sapiens) (P35869 whole entry, looked up): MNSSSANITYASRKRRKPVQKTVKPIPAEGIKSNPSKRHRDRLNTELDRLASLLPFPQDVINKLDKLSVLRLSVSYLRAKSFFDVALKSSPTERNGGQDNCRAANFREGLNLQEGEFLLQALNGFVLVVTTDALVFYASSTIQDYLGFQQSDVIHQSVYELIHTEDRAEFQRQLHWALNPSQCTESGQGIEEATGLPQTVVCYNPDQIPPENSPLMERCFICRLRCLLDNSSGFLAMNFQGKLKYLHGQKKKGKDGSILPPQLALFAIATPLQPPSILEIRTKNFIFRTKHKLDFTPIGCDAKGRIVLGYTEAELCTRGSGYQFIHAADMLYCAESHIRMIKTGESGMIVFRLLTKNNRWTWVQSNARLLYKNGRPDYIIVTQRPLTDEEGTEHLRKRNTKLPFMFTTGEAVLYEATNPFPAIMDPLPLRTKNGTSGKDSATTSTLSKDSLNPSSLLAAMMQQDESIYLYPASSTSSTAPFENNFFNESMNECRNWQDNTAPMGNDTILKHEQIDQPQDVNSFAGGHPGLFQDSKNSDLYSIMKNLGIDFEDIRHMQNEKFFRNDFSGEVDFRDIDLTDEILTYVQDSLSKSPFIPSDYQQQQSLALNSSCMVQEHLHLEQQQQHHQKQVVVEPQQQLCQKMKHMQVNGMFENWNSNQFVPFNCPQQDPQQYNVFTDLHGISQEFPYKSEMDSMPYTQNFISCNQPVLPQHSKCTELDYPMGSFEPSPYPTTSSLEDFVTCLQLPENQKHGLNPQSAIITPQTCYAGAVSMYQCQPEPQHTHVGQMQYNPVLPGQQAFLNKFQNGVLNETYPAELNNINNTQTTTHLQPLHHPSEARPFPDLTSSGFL
Turning to `COC(=O)C1=C(C)NC(C)=C(C(=O)O[C@H]2CCN(Cc3ccccc3)C2)[C@H]1c1cccc([N+](=O)[O-])c1`, the Potency entry was “inactive”.

As for `CN1[C@@H]2CC[C@H]1CC(OC(c1ccccc1)c1ccccc1)C2` (some centres not stated), the Potency entry was “inactive”. For the molecule `C[C@H]1C[C@H]2[C@@H]3CCC4=CC(=O)C=C[C@]4(C)[C@@]3(F)[C@@H](O)C[C@]2(C)[C@@]1(O)C(=O)CCl`, the Potency was 6.68 µM (active). For the molecule `CN(C)CCCN1c2ccccc2C(C)(C)c2ccccc21`, the Potency result was “inactive”. Turning to `COc1ccc2c(c1)OC(C)(C)C(c1ccccc1)C2c1ccc(OCCN2CCCC2)cc1` (configuration not stated), the Potency result is “inactive”.

On to `CCNC(=O)[C@@H]1CCCN1C(=O)[C@H](CCCN=C(N)N)NC(=O)[C@H](CC(C)C)NC(=O)[C@@H](Cc1c[nH]c2ccccc12)NC(=O)[C@H](Cc1ccc(O)cc1)NC(=O)[C@H](CO)NC(=O)[C@H](Cc1c[nH]c2ccccc12)NC(=O)[C@H](Cc1cnc[nH]1)NC(=O)[C@@H]1CCC(=O)N1`, for which the Potency result is “inactive”. Take `COc1ccc(C(=O)Nc2ccccc2CCC2CCCCN2C)cc1` (configuration not stated): the Potency result is “inactive”.

Take `O=C(Nc1ccc(/C=C/c2ccc(NC(=O)c3cc(S(=O)(=O)O)c4cccnc4c3O)cc2S(=O)(=O)O)c(S(=O)(=O)O)c1)c1cc(S(=O)(=O)O)c2cccnc2c1O`: the Potency entry was “inactive”. For `CCCC1([C@H](O)C/C=C/[C@H]2[C@H](O)CC(=O)[C@@H]2CCCCCCC(=O)OC)CCC1`, the Potency result was “inactive”. Take `OCCN1CCN(CC/C=C2/c3ccccc3Sc3ccc(Cl)cc32)CC1`: the Potency result is “inactive”. In the case of `CN1CCN(CCCN2c3ccccc3Sc3ccccc32)CC1`, the Potency result is “inactive”. Consider `CC(O)[C@H]1CC[C@H]2[C@@H]3CC[C@@H]4C[C@@H](O)CC[C@]4(C)[C@H]3CC[C@]12C` (some centres not stated), for which the Potency result is “inactive”. Consider `CN(C)CC/C=C1/c2ccccc2CSc2ccccc21`, for which the Potency entry was “inactive”.

For `CC1=C(C(=O)OCCN(Cc2ccccc2)c2ccccc2)C(c2cccc([N+](=O)[O-])c2)C(P2(=O)OCC(C)(C)CO2)=C(C)N1` (configuration not stated), the Potency result was “inactive”. Take `CC(CN(C)C)CN1c2ccccc2S(=O)(=O)c2ccccc21` (configuration not stated): the Potency entry was “inactive”. As to `CN1[C@@H]2CCC[C@H]1CC(NC(=O)c1nn(C)c3ccccc13)C2` (some centres not stated), the Potency entry is “inactive”. `CCN(CC)CCOc1ccc(-c2nc3cc(Cl)ccc3s2)cc1`: the Potency was 8.41 µM (active).

As for `COc1cc2[nH]c(C)c(CCN3CCN(c4ccccc4)CC3)c2cc1OC`, the Potency result was “inactive”.

As to `CC1(S(=O)(=O)O)CC(=O)c2ccccc2C1=O` (configuration not stated), the Potency was 10.6 µM (active). On the same count and under the same terms, in the case of `CN(C)CCC=C1c2ccccc2C(C)(C)c2ccccc21` it was “inactive”. The same measure, in the same setting: as for `CN1CC(O)c2cc(N=NC(N)=O)c(O)cc21` (configuration not stated), the entry is “inactive”; as for `C[C@]12C=CC(=O)N[C@@H]1CC[C@@H]1[C@@H]2CC[C@]2(C)[C@@H](C(=O)Nc3cc(C(F)(F)F)ccc3C(F)(F)F)CC[C@@H]12`, “inactive”.

System in another assay: not listed separately
The assay can be described thus: qHTS assay to identify small molecule that activate the aryl hydrocarbon receptor (AhR) signaling pathway - cell viability counter screen (AID 743086). Also: nearly all actives have a fitted effect of over 45% in size. Also: potency is read from the fitted curve at half-maximal effect. The note with it: HepG2-AhR-luc viability, CellTiter-Fluor, 24 h; series mostly up to 70.3 µM. A digest of the protocol: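 HepG2-AhR-luc (HG2L7.5c1) cells, 4000/well, were preincubated 5 h at 37C, exposed to compound in qHTS format for 24 hr at 37C, then given CellTiter-Fluor for 30 min; viability was read as fluorescence in the reporter wells.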
Take `COC(=O)C1=C(C)NC(C)=C(C(=O)O[C@H]2CCN(Cc3ccccc3)C2)[C@H]1c1cccc([N+](=O)[O-])c1`: the Potency was 29.8 µM (active).

With `CN1[C@@H]2CC[C@H]1CC(OC(c1ccccc1)c1ccccc1)C2` (some centres not stated), the Potency entry was “inactive”. Regarding `COc1cc(NCCCC(C)N)c2ncccc2c1` (configuration not stated), the Potency result was “inactive”. Turning to `O=C(O)c1cc2ccccc2c(Cc2c(O)c(C(=O)O)cc3ccccc23)c1O`, the Potency result is “inactive”. Same read-out and setting: in the case of `CCNC(=O)[C@@H]1CCCN1C(=O)[C@H](CCCN=C(N)N)NC(=O)[C@H](CC(C)C)NC(=O)[C@@H](Cc1c[nH]c2ccccc12)NC(=O)[C@H](Cc1ccc(O)cc1)NC(=O)[C@H](CO)NC(=O)[C@H](Cc1c[nH]c2ccccc12)NC(=O)[C@H](Cc1cnc[nH]1)NC(=O)[C@@H]1CCC(=O)N1` it was 7.5 µM (active). Turning to `O=C(Nc1ccc(/C=C/c2ccc(NC(=O)c3cc(S(=O)(=O)O)c4cccnc4c3O)cc2S(=O)(=O)O)c(S(=O)(=O)O)c1)c1cc(S(=O)(=O)O)c2cccnc2c1O`, the Potency entry is “inactive”. With `CCCC1([C@H](O)C/C=C/[C@H]2[C@H](O)CC(=O)[C@@H]2CCCCCCC(=O)OC)CCC1`, the Potency entry is “inactive”. The same measure, in the same setting: in the case of `CCN(CC)c1ccc(N=Nc2ccc(S(=O)(=O)N(C)C)cc2)c(S(=O)(=O)NCC[n+]2ccccc2)c1` it was “inactive”; in that of `OCCN1CCN(CC/C=C2/c3ccccc3Sc3ccc(Cl)cc32)CC1`, “inactive”; in that of `C[C@]12C=CC(=O)C=C1CC[C@@H]1[C@@H]2[C@@H](O)C[C@@]2(C)[C@H]1CC[C@]2(O)C(=O)COC(=O)CCC(=O)O`, “inactive”. On to `CC(O)[C@H]1CC[C@H]2[C@@H]3CC[C@@H]4C[C@@H](O)CC[C@]4(C)[C@H]3CC[C@]12C` (some centres not stated), for which the Potency result was “inactive”. As for `Cc1c(N)nc(C(CC(N)=O)NCC(N)C(N)=O)nc1C(=O)NC(C(=O)NC(C)C(O)C(C)C(=O)NC(C(=O)NCCc1nc(-c2nc(C(=O)NCCCN[C@@H](C)c3ccccc3)cs2)cs1)C(C)O)C(O[C@@H]1O[C@@H](CO)[C@@H](O)[C@H](O)[C@@H]1O[C@H]1O[C@H](CO)[C@@H](O)[C@H](OC(N)=O)[C@@H]1O)c1cnc[nH]1` (some centres not stated), the Potency entry was “inactive”.

As for `O=P(O)(O)C(O)(Cc1cnc2ccccn12)P(=O)(O)O`, the Potency result was “inactive”.

Regarding `CN1[C@@H]2CCC[C@H]1CC(NC(=O)c1nn(C)c3ccccc13)C2` (some centres not stated), the Potency result was “inactive”. For the molecule `C#C[C@]1(OC(C)=O)CC[C@H]2[C@@H]3CCC4=CC(=O)CC[C@@H]4[C@H]3CC[C@@]21C`, the Potency result was “inactive”. For the molecule `CC[C@H]1OC(=O)[C@H](C)[C@@H](O[C@H]2C[C@@](C)(OC)[C@@H](O)[C@H](C)O2)[C@H](C)[C@@H](O[C@@H]2O[C@H](C)C[C@H](N(C)C)[C@H]2O)[C@](C)(O)C[C@@H](C)[C@@H]2N[C@@H](COCCOC)O[C@@H]([C@H]2C)[C@]1(C)O`, the Potency result was “inactive”. For the molecule `CNC(C)CCC=C(C)C` (configuration not stated), the Potency result was “inactive”. As for `Cc1ccc(/C(=C\CN2CCCC2)c2cccc(/C=C/C(=O)O)n2)cc1`, the Potency entry is “inactive”. For the molecule `C=C1C(=C/C=C2\CCC[C@]3(C)[C@@H]([C@H](C)/C=C/[C@H](C)C(C)C)CC[C@@H]23)C[C@@H](O)C[C@@H]1O`, the Potency result is “inactive”. Take `Cn1nnnc1SCC1=C(C(=O)O)N2C(=O)[C@@H](NC(=O)[C@H](O)c3ccccc3)[C@H]2SC1`: the Potency entry was “inactive”. Consider `C[C@]12C=CC(=O)N[C@@H]1CC[C@@H]1[C@@H]2CC[C@]2(C)[C@@H](C(=O)Nc3cc(C(F)(F)F)ccc3C(F)(F)F)CC[C@@H]12`, for which the Potency result was “inactive”. With `O=C(NOC[C@H](O)CO)c1ccc(F)c(F)c1Nc1ccc(I)cc1F`, the Potency result was “inactive”.
